About 79,000 compounds went through this panel and 15% of them were active in at least one assay; those are over-represented in the sample as a whole. Calls of active or inactive are those of the source. Cut-off read from the data, not from the text of the source: active = growth inhibition above about 70%; inactive = the rest.
Tests used:
[1] = NCI Yeast Anticancer Drug Screen. Data for the rad52 strain (AID 147);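 note: 0% = growth of vehicle-treated control cultures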; settings: S. cerevisiae rad52 mutant growth inhibition, stronger effect = higher value
Method in brief: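 The repair-mutant yeast strain was incubated with compounds, then growth was read and inhibition derived relative to vehicle.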

[2] = NCI Yeast Anticancer Drug Screen. Data for the wt1 strain (AID 149);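 note: 0% = growth of vehicle-treated wt1 cultures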; settings: S. cerevisiae wt1 strain (SPY 50644) growth inhibition, stronger effect = higher value
Method in brief: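 Yeast wt1 strain exposed to compounds; growth inhibition measured relative to vehicle-treated controls.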

[3] = NCI Yeast Anticancer Drug Screen. Data for the rad50EPP+ strain (AID 151);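 note: 0% = growth of vehicle-treated control cultures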; settings: S. cerevisiae rad50 mutant strain, stronger effect = higher value
Method in brief: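 Vehicle-normalised growth inhibition; rad50EPP+ yeast strain, altered in DNA damage repair, compound-treated.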

[4] = NCI Yeast Anticancer Drug Screen. Data for the mgt1 strain (AID 153); settings: S. cerevisiae mgt1 mutant growth inhibition, stronger effect = higher value
Method in brief: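 Vehicle-normalized growth inhibition is determined in mgt1 yeast, a strain selected for a defined alteration in DNA repair or cell cycle control.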

[5] = NCI Yeast Anticancer Drug Screen. Data for the rad50 strain (AID 155);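 note: 0% = growth of vehicle-only cultures of the same strain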; settings: S. cerevisiae rad50 strain growth inhibition, stronger effect = higher value
Method in brief: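 Yeast carrying a defined DNA repair defect were exposed to test compounds, and growth was compared with vehicle-treated controls to give percent inhibition.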

[6] = NCI Yeast Anticancer Drug Screen. Data for the mec2-1 strain (AID 157); settings: S. cerevisiae mec2-1 strain, stronger effect = higher value
Method in brief: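 Mutant yeast (mec2-1) grown with compound; growth inhibition relative to vehicle control reported.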

[7] = NCI Yeast Anticancer Drug Screen. Data for the rad14 strain (AID 159);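 note: 0% = growth of vehicle-treated control cultures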; settings: S. cerevisiae rad14 strain growth inhibition, stronger effect = higher value
Method in brief: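 Yeast cells carrying a defined DNA-repair defect were exposed to compounds, and growth inhibition was calculated relative to vehicle-treated control cultures.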

[8] = NCI Yeast Anticancer Drug Screen. Data for the sgs1 mgt1 strain (AID 161);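 note: 0% = growth of cultures given vehicle only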; settings: S. cerevisiae sgs1 mgt1 strain, stronger effect = higher value
Method in brief: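 Percent growth inhibition was derived by comparing compound-exposed mutant yeast with vehicle-exposed cultures. The strain carries alterations in DNA damage repair.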

[9] = NCI Yeast Anticancer Drug Screen. Data for the CLN2oe strain (AID 163);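 note: 0% = growth of vehicle-only control cultures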; settings: S. cerevisiae CLN2oe strain, stronger effect = higher value
Method in brief: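 Compounds are applied to yeast harbouring a defined cell-cycle control change; reduced growth compared with vehicle-treated controls gives the value.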

[10] = NCI Yeast Anticancer Drug Screen. Data for the cln2 rad14 strain (AID 165);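 note: 0% = growth equal to vehicle treated cultures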; settings: S. cerevisiae cln2 rad14 strain, stronger effect = higher value
Method in brief: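 Readout is yeast growth inhibition versus vehicle-treated controls, using a strain with cln2 and rad14 alterations exposed to compound.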

[11] = NCI Yeast Anticancer Drug Screen. Data for the bub3 strain (AID 167); settings: S. cerevisiae bub3 mutant strain, stronger effect = higher value
Method in brief: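 Compounds were applied to a genetically altered yeast strain carrying a cell-cycle control defect. Growth inhibition was scored against vehicle-treated controls.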

[12] = NCI Yeast Anticancer Drug Screen. Data for the sgs1 strain (AID 173);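 note: 0% = growth of vehicle-only control cultures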; settings: S. cerevisiae sgs1 mutant, stronger effect = higher value
Method in brief: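 Each compound was added to cultures of the altered yeast strain. Growth was recorded, and inhibition was derived by comparison with vehicle controls.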

[13] = NCI Yeast Anticancer Drug Screen. Data for the mlh1 rad18 strain (AID 175); settings: S. cerevisiae mlh1 rad18 strain growth inhibition, stronger effect = higher value
Method in brief: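 Genetically defined yeast (DNA repair-deficient) exposed to compounds; growth inhibition determined relative to vehicle.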

[14] = NCI Yeast Anticancer Drug Screen. Data for the rad18 strain (AID 177); settings: S. cerevisiae rad18 mutant growth inhibition, stronger effect = higher value
Method in brief: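 Vehicle-treated cultures served as the baseline for scoring compound-induced growth inhibition in DNA-repair-mutant yeast.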

[15] = NCI Yeast Anticancer Drug Screen. Data for the wt2 strain (AID 169);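 note: 0% = growth of vehicle-treated yeast cultures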; settings: S. cerevisiae wt2 strain growth inhibition, stronger effect = higher value
Method in brief: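 Against vehicle-treated controls, the growth of yeast exposed to each compound was compared, and the inhibition was recorded.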

[16] = at 5.0 µM (retest, dose inferred, filed as 0.5)
[17] = at 50.0 µM (retest, dose inferred, filed as 5.0)

Measured: growth inhibition

CCOC(=O)/C(=C\c1ccc(F)cc1)C(C)=O
active: [1]; at 33.0 µM 94% | [1]; at 100.0 µM 98% | [2]; at 33.0 µM 93% | [2]; at 100.0 µM 98% | [3]; at 33.0 µM 93% | [3]; at 100.0 µM 98% | [4]; at 11.0 µM 77% | [4]; at 33.0 µM 96% | [4]; at 100.0 µM 99% | [5]; at 11.0 µM 72% | [5]; at 33.0 µM 95% | [5]; [17] 97% | [5]; at 50.0 µM 91.8% | [5]; at 100.0 µM 97% | [6]; at 11.0 µM 74% | [6]; at 33.0 µM 95% | [6]; [17] 98% | [6]; at 50.0 µM 93.8% | [6]; at 100.0 µM 97% | [7]; at 33.0 µM 95% | [7]; at 100.0 µM 97% | [8]; [17] 97% | [8]; at 50.0 µM 93% | [9]; at 33.0 µM 96% | [9]; at 100.0 µM 98% | [10]; [17] 93% | [10]; at 50.0 µM 89% | [11]; at 11.0 µM 91% | [11]; at 33.0 µM 97% | [11]; [17] 97% | [11]; at 50.0 µM 92.1% | [11]; at 100.0 µM 98% | [12]; at 11.0 µM 72% | [12]; at 33.0 µM 97% | [12]; at 100.0 µM 98% | [13]; [17] 97% | [13]; at 50.0 µM 91.9% | [14]; at 11.0 µM 77% | [14]; at 33.0 µM 94% | [14]; at 100.0 µM 97%
inactive: [1]; at 1.2 µM -43% | [1]; at 3.7 µM -17% | [1]; at 11.0 µM 57% | [2]; at 1.2 µM -17% | [2]; at 3.7 µM 4% | [2]; at 11.0 µM 48% | [3]; at 1.2 µM 8% | [3]; at 3.7 µM 30% | [3]; at 11.0 µM 68% | [4]; at 1.2 µM -19% | [4]; at 3.7 µM 6% | [5]; at 1.2 µM -7% | [5]; at 3.7 µM 19% | [5]; [16] 30% | [6]; at 1.2 µM -43% | [6]; at 3.7 µM -3% | [6]; [16] 0% | [7]; at 1.2 µM -11% | [7]; at 3.7 µM -4% | [7]; at 11.0 µM 61% | [8]; [16] 21% | [9]; at 1.2 µM 6% | [9]; at 3.7 µM 4% | [9]; at 11.0 µM 67% | [10]; [16] 9% | [11]; at 1.2 µM 9% | [11]; at 3.7 µM 37% | [11]; [16] 48% | [12]; at 1.2 µM -2% | [12]; at 3.7 µM 22% | [13]; [16] 6% | [14]; at 1.2 µM -34% | [14]; at 3.7 µM 14%

Fc1cc(F)c(F)c(S)c1F
inactive: [1]; at 1.2 µM -44% | [1]; at 3.7 µM -10% | [1]; at 11.0 µM -38% | [1]; at 33.0 µM 29% | [2]; at 1.2 µM -31% | [2]; at 3.7 µM -26% | [2]; at 11.0 µM -39% | [2]; at 33.0 µM 36% | [3]; at 1.2 µM -51% | [3]; at 3.7 µM -18% | [3]; at 11.0 µM 45% | [4]; at 1.2 µM -78% | [4]; at 3.7 µM -74% | [4]; at 11.0 µM -56% | [4]; at 33.0 µM 48% | [5]; at 1.2 µM -43% | [5]; at 3.7 µM -28% | [5]; [16] -12% | [5]; at 11.0 µM -32% | [5]; at 33.0 µM 25% | [6]; at 1.2 µM -56% | [6]; at 3.7 µM -55% | [6]; [16] -19% | [6]; at 11.0 µM -6% | [6]; at 33.0 µM 10% | [7]; at 1.2 µM -47% | [7]; at 3.7 µM -44% | [7]; at 11.0 µM -40% | [7]; at 33.0 µM 4% | [8]; [16] -1% | [9]; at 1.2 µM -29% | [9]; at 3.7 µM -20% | [9]; at 11.0 µM 8% | [9]; at 33.0 µM 69% | [10]; [16] 43% | [11]; at 1.2 µM -9% | [11]; at 3.7 µM -4% | [11]; [16] 12% | [11]; at 11.0 µM 26% | [15]; at 1.2 µM -48% | [15]; at 3.7 µM -46% | [15]; at 11.0 µM -32% | [15]; at 33.0 µM 56% | [12]; at 1.2 µM -34% | [12]; at 3.7 µM -37% | [12]; at 11.0 µM -27% | [12]; at 33.0 µM 54% | [13]; [16] 9% | [14]; at 1.2 µM -43% | [14]; at 3.7 µM -34% | [14]; at 11.0 µM -12% | [14]; at 33.0 µM 48%
active: [1]; at 100.0 µM 98% | [2]; at 100.0 µM 97% | [3]; at 33.0 µM 90% | [3]; at 100.0 µM 98% | [4]; at 100.0 µM 97% | [5]; [17] 91% | [5]; at 50.0 µM 87.9% | [5]; at 100.0 µM 97% | [6]; [17] 97% | [6]; at 50.0 µM 92.3% | [6]; at 100.0 µM 99% | [7]; at 100.0 µM 96% | [8]; [17] 89% | [8]; at 50.0 µM 83.7% | [9]; at 100.0 µM 98% | [10]; [17] 83% | [10]; at 50.0 µM 79.5% | [11]; at 33.0 µM 84% | [11]; [17] 98% | [11]; at 50.0 µM 90.9% | [11]; at 100.0 µM 99% | [15]; at 100.0 µM 98% | [12]; at 100.0 µM 98% | [13]; [17] 99% | [13]; at 50.0 µM 74.5% | [14]; at 100.0 µM 96%

O/N=c1/ccn(O)c2ccccc12
active: [1]; at 3.7 µM 91% | [1]; at 11.0 µM 95% | [1]; at 33.0 µM 96% | [1]; at 100.0 µM 95% | [3]; at 1.2 µM 87% | [3]; at 3.7 µM 96% | [3]; at 11.0 µM 97% | [3]; at 33.0 µM 97% | [3]; at 100.0 µM 97% | [4]; at 100.0 µM 84% | [5]; at 1.2 µM 74% | [5]; at 3.7 µM 96% | [5]; [16] 89% | [5]; at 11.0 µM 95% | [5]; at 33.0 µM 96% | [5]; [17] 95% | [5]; at 50.0 µM 96.3% | [5]; at 100.0 µM 96% | [6]; at 3.7 µM 97% | [6]; [16] 94% | [6]; at 11.0 µM 98% | [6]; at 33.0 µM 98% | [6]; [17] 98% | [6]; at 50.0 µM 97.5% | [6]; at 100.0 µM 98% | [7]; at 1.2 µM 96% | [7]; at 3.7 µM 99% | [7]; at 11.0 µM 99% | [7]; at 33.0 µM 99% | [7]; at 100.0 µM 99% | [8]; [16] 87% | [8]; [17] 95% | [8]; at 50.0 µM 97% | [10]; [16] 98% | [10]; [17] 99% | [10]; at 50.0 µM 98.8% | [11]; [17] 72% | [11]; at 50.0 µM 83.2% | [11]; at 100.0 µM 79% | [12]; at 1.2 µM 85% | [12]; at 3.7 µM 94% | [12]; at 11.0 µM 96% | [12]; at 33.0 µM 96% | [12]; at 100.0 µM 96% | [13]; [16] 82% | [13]; [17] 97% | [13]; at 50.0 µM 97.5% | [14]; at 1.2 µM 96% | [14]; at 3.7 µM 98% | [14]; at 11.0 µM 97% | [14]; at 33.0 µM 97% | [14]; at 100.0 µM 97%
inactive: [1]; at 1.2 µM 49% | [2]; at 1.2 µM 0% | [2]; at 3.7 µM 8% | [2]; at 11.0 µM 20% | [2]; at 33.0 µM 43% | [2]; at 100.0 µM 61% | [4]; at 1.2 µM -1% | [4]; at 3.7 µM 7% | [4]; at 11.0 µM 23% | [4]; at 33.0 µM 51% | [6]; at 1.2 µM 51% | [9]; at 1.2 µM -8% | [9]; at 3.7 µM -5% | [9]; at 11.0 µM 8% | [9]; at 33.0 µM 37% | [9]; at 100.0 µM 58% | [11]; at 1.2 µM -5% | [11]; at 3.7 µM 5% | [11]; [16] 11% | [11]; at 11.0 µM 24% | [11]; at 33.0 µM 54% | [15]; at 1.2 µM -1% | [15]; at 3.7 µM 14% | [15]; at 11.0 µM 20% | [15]; at 33.0 µM 39% | [15]; at 100.0 µM 58%

— PubChem BioAssay (NCI)
